PubChem BioAssay AID2147 (National Center for Advancing Translational Sciences (NCATS), 2009)
Values joined by “and” are separate entries in the source; they are usually repeats but may differ in a detail not shown here. Identical values can stand only once. About 3,600 (1.6%) of roughly 230,000 compounds were called active. About 15% were inconclusive and are not listed. Calls follow the shape of the dose curve; as a rule, active = well fitted inhibition curve with a large enough effect (not every such curve was filed as active); inconclusive = small, poorly fitted or top-dose-only effect, or another doubt; inactive = no such curve, though single readings can be large or run the other way. For the sample, actives were picked, then their nearest neighbours and some compounds at random. Some structures have more than one record in an assay (separate samples or runs), and their calls can disagree.

target: Lysine-specific demethylase 4E (Homo sapiens) (UniProt B2RXH2); test: qHTS Assay for Inhibitors of Human Jumonji Domain Containing 2E (JMJD2E); conditions: JMJD2E catalytic domain, FDH-coupled NADH fluorescence (FDH is formaldehyde dehydrogenase); series mostly up to 57.1 µM; activity change, negative = inhibition: at the top concentration
Sequence (B2RXH2 1-337 limits assumed): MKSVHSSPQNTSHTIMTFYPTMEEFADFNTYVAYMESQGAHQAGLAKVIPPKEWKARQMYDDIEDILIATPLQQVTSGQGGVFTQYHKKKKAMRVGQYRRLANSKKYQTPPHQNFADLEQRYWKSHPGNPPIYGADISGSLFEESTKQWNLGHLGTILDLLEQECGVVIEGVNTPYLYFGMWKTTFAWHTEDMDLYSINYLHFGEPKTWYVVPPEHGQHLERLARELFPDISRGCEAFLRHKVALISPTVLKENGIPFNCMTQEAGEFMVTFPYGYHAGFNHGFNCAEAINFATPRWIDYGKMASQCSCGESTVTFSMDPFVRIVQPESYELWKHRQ
Source text: Assay Provider: Structural Genomics Consortium [SGC] Screening Center PI: Austin, C.P. Screening Center: NIH Chemical Genomics Center [NCGC] The fine interplay among methylation states of several lysine residues on the tails of histone proteins is a major determinant of the transcriptional state of the associated DNA coding regions and is commonly referred to as the histone code. Histone lysine demethylases catalyze the removal of methyl groups from methylated lysine sidechains on histones H3 and H4, thus antagonizing the reactions catalyzed by histone lysine methyltransferases. […] In search for novel inhibitors of JMJD2E demethylase, a member of the largest set of histone demethylases belonging to the Fe(II) and 2-oxoglutarate oxygenase (2OG) superfamily, we performed a quantitative high-throughput screen (Inglese 2006) by using an assay which utilizes a trimethylated peptide substrate corresponding to a fragment of histone H3 (sequence ARKme3STGGK) with detection of the formaldehyde co-product in real time by a formaldehyde dehydrogenase (FDH) coupled reaction. FDH catalyzes oxidation of formaldehyde to formic acid with the concomitant reduction of the non-fluorescent beta-nicotinamide adenine dinucleotide hydrate (NAD+) cofactor to the fluorescent NADH co-product. References: Inglese, J., Auld, D., Jadhav, A., Johnson, R., Simeonov, A., Yasgar, A., Zheng, W. and Austin, C. Proc Natl Acad Sci USA 2006, 103, 11473-11478. N. R. Rose, S. S. Ng, J. Mecinovic, B. M. Lienard, S. H. Bello, Z. Sun, M. A. McDonough, U. Oppermann and C. J. Schofield, J Med Chem, 2008, 51, 7053-7056. Sakurai, M., Rose, N., Schultz, L., Quinn, A., Jadhav, A., Ng, S., Oppermann, U., Schofield, C.J. and Simeonov, A. Mol BioSystems 2009, in press. S. Michael, D. Auld, C. Klumpp, A. Jadhav, W. Zheng, N. Thorne, C. Austin, J. Inglese and A. Simeonov, Assay Drug Dev Technol, 2008, 6, 637-657.
Reagents and Controls: Ferrous ammonium sulfate, (+)-sodium L-ascorbate, beta-nicotinamide adenine dinucleotide hydrate (NAD+), Tween-20, formaldehyde dehydrogenase from P. putida (FDH), and disodium 2-oxoglutarate were from Sigma (St. Louis, MO). Black solid-bottom 384-well or 1,536-well assay plates were from Greiner Bio-One (Monroe, NC). Enzyme was supplied by Prof. Udo Oppermann, SGC-Oxford. The catalytic domain of human JMJD2E (residues 1-337) was produced as an N-terminally His6-tagged protein in E. coli, and purified by Ni-affinity chromatography and size-exclusion chromatography, and stored in HEPES 50 mM/ NaCl 500 mM pH 7.5, as reported in Rose 2008. The trimethylated histone peptide substrate ARK(me3)STGGK was synthesized and HPLC-purified by the Tufts University Core Facility (Boston, MA). Substrate solution (Sakurai 2009) contained 50 uM ARK(me3)STGGK, 0.00025 U/uL FDH, 50 uM 2-oxoglutarate, 250 uM NAD+, 1 mM ascorbate, and 10 uM ferrous ammonium sulfate. Controls and plate map: Buffer (150 mM HEPES pH 7.5 containing 0.01% Tween-20) in columns 3 and 4 as negative control (no enzyme) and 100 nM JMJD2E final concentration in columns 1,2, and 5-48. Assay Steps: Enzyme and buffer solutions (3 uL) were dispensed into a 1,536-well Greiner black solid-bottom assay plate. The library compounds (23 nL) were transferred using a Kalypsys pintool equipped with 1,536-pin array. The plate was incubated at room temperature (15 min), and then a 1 uL aliquot of substrate solution was added to initiate the reaction. The plate was transferred to ViewLux imager where an initial reading using standard UV optics (Ex 340 nm, Em 450 nm) was obtained. The plate was then removed from the reader, incubated for 30 minutes at room temperature, and returned to the reader for a second fluorescence reading. A fully automated robotic screening system (Kalypsys Inc, San diego, CA) was used to perform the above steps as described previously (Michael 2008). […]
Also: nearly all actives have a fitted effect of over 50% in size.
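For activity change, negative = inhibition in this document: 0% = wells with enzyme and -100% = buffer wells without enzyme.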
Potency is read from the fitted curve at half-maximal effect.

SMILES	activity change, negative = inhibition	Potency
CCCCCc1nnc(NC(=O)c2ccc(=O)n(C)n2)s1	3.42% (inactive)	
Cn1c(SCC(=O)N/N=C/c2ccc(O)c(O)c2)nc2ccccc21		25.1 µM (active)
Cc1nnc(N/N=C/c2cccs2)[nH]c1=O	-7.79% (inactive)	
Cc1ccc(NC(=O)COc2ccc(-n3ccnc3)cc2)cc1Cl	1.53% (inactive)	
Cc1ccnc(-n2sc3ccccc3c2=O)n1		12.6 µM (active)
Oc1ccc2ccccc2c1C=Nc1ccccc1	-5.63% (inactive)	
Cc1ccccc1OCC(O)CN1CCN(c2ccccn2)CC1 (configuration not stated)	-7.16% (inactive)	
CCCCc1nc2ccccc2c(=O)n1NC(=O)c1c(O)c2cccc3c2n(c1=O)CC3	12.9% (inactive)	
CCCN(CCc1ccccc1)C1CCc2c(O)cccc2C1 (configuration not stated)	1.38% (inactive)	
Oc1ccc(-c2nnc(Nc3ccccc3)c3ccccc23)cc1	6.49% (inactive)	
CCOc1ccc(/C=N/NC(=O)CSc2ccccn2)cc1O	-4.84% (inactive)	
COCc1ccc(C(=O)N2CCc3c([nH]c4ccccc34)C2c2ccccn2)s1 (configuration not stated)	1.42% (inactive)	
Oc1ccc(/C=N/NC2=NCCCCC2)c(O)c1		22.4 µM (active)
Cc1ccc(OCc2n[nH]c(=S)n2-c2ccc(C)cc2)cc1	-3.16% (inactive)	
COc1ccc(CCNC(=O)C(Sc2ccccn2)c2ccccc2)cc1OC (configuration not stated)	-33.4% (inactive)	
CC(C)OCCCNC(=O)c1ccc(C2SCC(=O)N2Cc2ccco2)cc1 (configuration not stated)	-12.8% (inactive)	
CSc1c(SCc2ccccc2)cnn(Cc2ccccc2)c1=O		12.6 µM (active)
CSc1ccccc1NC(=O)CN(C)CC(=O)Nc1cccc(Br)c1	-20.7% (inactive)	
CCNC(=O)c1c(O)c2cccc3c2n(c1=O)CC3		3.16 µM (active)
O=C(NCc1nnc(SCC(=O)N2CCC(Cc3ccccc3)CC2)o1)c1ccco1	6.12% (inactive)	
CC(C)(C)NC(=O)NCc1ccco1	0.475% (inactive)	

SMILES	activity change, negative = inhibition	Potency
C/C(=N\NC(=O)c1ccc(C)cc1)C1C(=O)c2ccccc2C1=O		25.1 µM (active)
Cc1ccc(NNC(=O)c2c(F)cccc2Cl)cc1Cl	-12.8% (inactive)	
COc1cc(C2C(C#N)=C(C)NC3=C2C(=O)CC(C)(C)C3)ccc1O (configuration not stated)		12.6 µM (active)
O=C(C[n+]1ccc2c(c1)nnn2-c1ccccc1)c1ccc(Cl)cc1	9.12% (inactive)	
O=C(Nc1n[nH]c(C(F)(F)F)n1)c1cccs1	5.52% (inactive)	
COc1ccc2c(c1)O[C@@H](c1ccc3c(c1)OCO3)[C@H](OC(=O)NCCc1ccc(OC)c(OC)c1)C2=O	3.27% (inactive)	
Cc1ccc2cc(/C=N/NC(=O)[C@@H]3CCCN3)c(Cl)nc2c1	-2.24% (inactive)	
O=C(N/N=C/c1ccccc1O)/C(=C/c1ccccc1)CCO		20 µM (active)
CCc1nc(C)cn1S(=O)(=O)c1cc([N+](=O)[O-])ccc1Cl	6.08% (inactive)	
CC(C)(C)c1cc(C(=O)N/N=C/c2ccc([N+](=O)[O-])s2)n[nH]1	0.226% (inactive)	
Cc1cccc(N2C(=O)CC(SC(N)=Nc3ccccc3)C2=O)c1 (configuration not stated)	7.82% (inactive)	
CCOc1cccc(/C=N/N2C(=O)CSC2=S)c1O		31.6 µM (active)
Nc1ccccc1Sc1ccc(C(F)(F)F)cc1[N+](=O)[O-]	-29.3% (inactive)	
NC(=O)COc1ccc(NC(=O)c2ccccc2-c2ccccc2)cc1	-9.16% (inactive)	
CCOC(=O)COc1cc(O)c2c(=O)cc(-c3ccccc3)oc2c1	-17.6% (inactive)	
Cc1cc(C)cc(C(=O)NC2C(=O)N3C(C(=O)O)=C(CSc4nnc(C)s4)CSC23)c1 (configuration not stated)	-12.1% (inactive)	
COc1ccccc1OCCNCC(O)COc1cccc2[nH]c3ccccc3c12 (configuration not stated)		inactive and 25.1 µM (active)
O=C(CS(=O)(=O)c1ccc(C(F)(F)F)cn1)NNC(=O)c1ccccc1	3.69% (inactive)	
COc1ccccc1NC(=S)N1CCN(C(c2ccccc2)c2ccccc2)CC1	12.1% (inactive)	
Cc1ccnc(SCC(N)=O)n1	0.789% (inactive)	
CC1CC(C)(C)n2c(O)c(N=NC(N)=S)c3cccc1c32 (configuration not stated)	8.14% (inactive)	

SMILES	activity change, negative = inhibition	Potency
Oc1c(C(c2ccccn2)N2CCOCC2)ccc2cccnc12 (configuration not stated)	-10.2% (inactive)	
CCCC(=O)N1c2ccc(-c3csc(N)n3)cc2CC1C (configuration not stated)	-25.3% (inactive)	
S=c1[nH]nc(Nc2ccccc2)s1		17.8 µM (active)
O=C(O)c1ccc(NC(=O)c2cn(-c3ccccc3)nc2-c2ccc(Cl)cc2)cc1	-3.12% (inactive)	
Cc1ccnc(Nc2nc3ccccc3s2)n1	1.18% (inactive)	
O=c1cc(-c2ccc(O)c(O)c2)oc2cccc(O)c12		20 µM (active)
CCC(C)NC(=O)C1c2ccccc2Oc2ccccc21 (configuration not stated)	-12.8% (inactive)	
CCn1c(SCC(=O)N/N=C/c2ccncc2)nc2ccccc21	3.37% (inactive)	
O=c1[nH]c2cccnc2n1-c1ccc([N+](=O)[O-])cc1	-0.719% (inactive)	
Cc1c([N+](=O)[O-])c(N)nn1C	5.36% (inactive)	
Cc1nc(C(=O)N2CCCC(C(=O)c3ccc(Cl)cc3)C2)cs1 (configuration not stated)	10.1% (inactive)	
Cc1noc(C)c1COC(=O)COc1ccc(-c2ccccc2)cc1	7.05% (inactive)	
CC(C)(C)OC(=O)NCCCCCC(=O)N/N=C/c1coc2ccccc2c1=O	2.67% (inactive)	
O=c1nc2s/c(=C\c3ccco3)c(=O)n2nc1Cc1ccccc1		15.8 µM (active)
COC(=O)c1c(C)oc(C)c1S(=O)(=O)NCc1ccc(Cl)cc1	1.03% (inactive)	
O=c1c2ccccc2nc(N/N=C/c2ccccc2)n1O	-8.4% (inactive)	
O=c1c2ccccc2c(-c2ccccc2)nn1Cc1ccccc1	-8.38% (inactive)	
O=C(O)CCCCCCCCCC[n+]1ccccc1	-3.66% (inactive)	
COc1ccc(C2CC(=O)c3c(O)cc(OC4OC(COC5OC(C)C(O)C(O)C5O)C(O)C(O)C4O)cc3O2)cc1O (configuration not stated)	2.92% (inactive)	
Cc1nc2ccccc2n1CC(=O)N/N=C/c1cccnc1	-7.57% (inactive)	
